# Test results reported in ChEMBL document CHEMBL3988442, “University of Dundee, Small-Polar-MMV Screening Library” (2021).
# The campaign covered roughly 48,000 compounds. About 13,000 (27%) showed an effect of 50% or more. The list shows a part of the results.
# Test system: Wolbachia pipientis
# Test: Anti-Wolbachia Cell-Based Screen
# Format: functional
# Design: scale not given: in the data most compounds retested in dose-response had high values
# Settings: 5 µM
row,SMILES,Percent Effect [%]
1,CN(C)c1ccc(CN(CCCn2ccnc2)Cc2c[nH]cn2)cc1.O=C(O)CC(O)(CC(=O)O)C(=O)O,-12.92
2,O=C(O)C(F)(F)F.O=C(c1ccncc1F)N1CC[C@@H]2OC(COCC3CC3)CC[C@@H]21 (stereo not given in full),97.57
3,O=c1cc(N2CCNCC2)cnn1Cc1noc(C2CCCC2)n1,5.676
4,O=C(NCCn1ccnc1)c1cc(F)cc(Br)c1,6.627
5,Cc1ccc(C(=O)Nc2ccc(S(=O)(=O)/N=C3\CCCN3C)cc2)s1,80.8
6,O=C(c1ccccn1)N1CCC(Cc2cnc3[nH]ccc3c2)CC1,136.1
7,Cc1nc(CCCNC(=O)c2c(F)cccc2Br)n[nH]1,89.06
8,O=C(Cn1cc(C(=O)O)ccc1=O)NCc1ccc(F)c(Cl)c1,13.7
9,COc1cc(CN2CC[C@H](NC(C)=O)[C@@H](O)CC2)ccc1F,106.7
10,Cc1cnc(C)c(N2CCC(c3nnc(CN(C)C)n3C3CC3)CC2)n1,5.849
11,Cn1nc(CNC(=O)C2CCCCC2)cc1C1CC1,119.6
12,CCc1ccc(NC(=O)c2cnc(N3CCN(C)CC3)nc2C)cc1,0.5656
13,COc1c(C(=O)N2CCOCC2)cnc2c1c(C)nn2C,129.8
14,O=C(O)c1nnn(Cc2cccc(C(F)(F)F)c2)c1-c1ccccn1,11.55
15,Cn1ccnc1CN1CCC2(CC1)CCN(c1cncnc1)C2=O.O=C(O)C(F)(F)F,-20.08
16,Cc1nc(CNC(=O)NCC(O)c2ccc(F)c(F)c2)cs1 (stereo not given),9.084
17,COc1cc(N2CCC3(CCCN(C(=O)c4cccnc4)C3)C2)ncn1.O=C(O)C(F)(F)F (stereo not given),-28.04
18,COCCc1noc(C2CCN(C(=O)Nc3cccs3)CC2)n1,-7.09
19,Cc1ccc(CN2CCC3(C2)C(=O)N(CC2CC2)c2ccccc23)s1.O=C(O)C(F)(F)F (stereo not given),106.7
20,Cc1ccnc(N2CCC(=O)N(Cc3ccc(F)cc3)C(C(C)C)C2)n1 (stereo not given),-3.35

row,SMILES,Percent Effect [%]
1,Cc1cc(=O)n(CC(=O)Nc2ccc(Cl)cc2)nc1C,-24.72
2,O=C(NCc1cccnc1)c1cn(CCc2ccccc2)nn1,77.17
3,CNC(=O)CN1CC[C@H]2CN(C(=O)c3cc[nH]n3)C[C@H]2C1.O=C(O)C(F)(F)F,106.6
4,O=C(C(C1CC1)C1CC1)N1CCC(n2ccnn2)CC1,-3.228
5,NC(=O)c1c(NC(=O)CCCC(=O)O)sc2c1CCc1ccccc1-2,119.8
6,CCSCCC(=O)Nc1ncn(Cc2ccccc2)n1,-26.44
7,CCCN(C(=O)COCC)c1cccc(C)c1,-29.78
8,O=C(Cn1nc(-c2ccc(F)cc2)oc1=O)NCC1CCCO1 (stereo not given),-3.643
9,Cc1n[nH]c(C)c1Sc1ccccc1NC(=O)N1CCCC(C(N)=O)C1 (stereo not given),-0.33
10,Cc1noc(CCCC(=O)NC(C)c2nnc3n2CCCCC3)n1 (stereo not given),-8.198
11,CCOC1CCN(CCc2nc(-c3cccc(Cl)c3)no2)CC1,9.803
12,CN(C)C1CCCN(C(=O)CCc2csc(N)n2)CC1 (stereo not given),-10.57
13,CCN(CC)C(=O)[C@@H]1C[C@H](n2cc(-c3ccccn3)nn2)CN1,-5.115
14,Cc1nc(C)n(CC2CCCCN2Cc2cnc(C)s2)n1 (stereo not given),97.07
15,CCOC(=O)c1sc(NC(=O)CN(C)S(C)(=O)=O)c(C#N)c1C,0.9217
16,CCN(Cc1csc(CS(C)(=O)=O)n1)c1cccc(CO)c1,6.548
17,Cc1nc[nH]c1CN1CCC(CNC(=O)c2cccc3cnccc23)C1 (stereo not given),-8.641
18,CCN(C(=O)CN1CCCC1c1cc(C)no1)c1ccccc1C (stereo not given),-1.91
19,COCCN(C)c1ccc(NCc2cscn2)nc1,1.249
20,N#Cc1cccc(NC2CC(=O)N(Cc3ccccc3Cl)C2)n1 (stereo not given),-1.238

row,SMILES,Percent Effect [%]
1,CCCN1CCCC2(CCN(Cc3noc(C4CCCC4)n3)C2)C1=O (stereo not given),-0.09411
2,CC(C)n1cnnc1CN(C)Cc1ccoc1,9.92
3,CC(=O)NC[C@@H]1C=C(C)[C@H](CC(=O)NCCN(C)C)C[C@H]1C(C)C,6.725
4,CC(NC(=O)Cn1ccc(=O)n(C)c1=O)c1ccccc1F (stereo not given),122
5,Cc1cnc(CCNC(=O)NCCOc2ncccc2Cl)s1,-4.9
6,CNC(=O)CS(=O)(=O)C1CCN(S(=O)(=O)c2ccccc2Cl)CC1,17.8
7,Cc1cc(C(=O)NCc2ccccc2CN(C)Cc2ccco2)on1,21.5
8,O=C(NC1CC1)[C@@H]1CCO[C@@H]2CCN(CC3CCC3)C[C@@H]21.O=C(O)C(F)(F)F,20.69
9,CN(Cc1nnc(C2CC2)n1C)C(=O)c1ccnc(OC2CCC2)c1,-6.34
10,Cc1cc(C)n(CC2CCCCN2C(=O)c2sccc2C#N)n1 (stereo not given),-7.705
11,Cc1nc(C)c(CC(=O)NCc2ccc(F)cc2F)s1,12.14
12,CC(C)(C)OC(=O)CNC(=O)CCc1nnc(-c2ccsc2)o1,-11.15
13,Cn1cc(CN2Cc3cn(C)nc3C(COCC3CC3)C2)cn1 (stereo not given),-9.412
14,CN(C)C(=O)CN1C[C@@H]2CC[C@H](C1)N(Cc1ccccc1OCCO)C2,-40.78
15,O=C(NC1CCCCC1)N1CCn2c(nnc2C2CCCN2)C1 (stereo not given),120.9
16,COCc1cc(CN(C)C(C(=O)O)c2cc(C)c(OC)c(C)c2)n[nH]1 (stereo not given),0.7136
17,COCC(=O)NCc1cccc(OCCN(C)C2CCOCC2)c1,-0.3867
18,Cc1ccc(CNC(=O)CCN2CCOC(C(F)(F)F)C2)cc1 (stereo not given),-2.283
19,Cn1ccc(CN2CCC(CCc3ccc(O)cc3)CC2)cc1=O,11.88
20,FC(F)(F)C1CN(Cc2cccc(OCc3ccccn3)c2)CCO1 (stereo not given),94.94
